A selection: hits, their analogues and other compounds. The true share with any hit is near 10%.
HEK cytotox: kills HEK 293 cells. HEK 293 viability, ATP luminescence (CellTiter-Glo), 48-72 h. 94,000 compounds, 6.6% hits. AID 1345083. Potency, µM (highest dose often 115 µM), inactives show top-dose activity change, negative = cytotoxicity, usual class: inhibitors; note: nearly all actives have a fitted effect of over 60% in size
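Cells seeded first (HEK 293, 250 cells/well), then compound added by pintool. Incubation ran 48 or 72 hr at 37 degree Celsius. CellTiter-Glo was added and luminescence imaged after 10 min at room temperature.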
NPR1 antag: blocks ANP-stimulated signaling of human Npr1 receptor; Potency, µM (series often up to 46.3 µM), without a hit: at the highest dose activity change, negative = inhibition, usual class: inhibitors; HEK293 hNpr1 GloSensor cGMP, ANP-stimulated luminescence; 76,000 compounds, 1.6% hits; calls by dose curve; note: nearly all actives have a fitted effect of over 60% in size
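Compound pre-incubated 30 min at room temperature on GloSensor-loaded HEK293 cells stably carrying hNpr1 and the pGS-40F cGMP biosensor. Stimulation uses hNppA at 0.1 nM final; luminescence is taken at baseline and 20 min post-agonist.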
Luciferase inh: inhibitors of firefly (Photinus pyralis) luciferase; P08659; purified P. pyralis luciferase, luminescence, biochemical; Potency, µM (highest dose often 115 µM), most hits filed as inhibitors; 76,000 compounds, 2.5% hits; note: nearly all actives have a fitted effect of over 65% in size
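Cell-free enzyme assay, 10nM P. pyralis luciferase, luciferin and ATP each at 10uM. Inhibition profiled over a 6-point titration, read as luminescence.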
GPT2 inh: inhibitors of human GPT2 alanine aminotransferase | Q8TD30 | Recombinant GPT2, coupled pyruvate oxidase/HRP Amplex Red fluorescence | Potency, µM (series often up to 57.7 µM), inactives show top-dose activity change, negative = inhibition, most hits filed as inhibitors | 100,000 compounds, 0.25% hits; note: nearly all actives have a fitted effect of over 60% in size
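Fluorescence of coupled pyruvate oxidase/HRP/Amplex Red system (50uM Amplex, 30 min, dark) reports pyruvate formed by GPT2. Enzyme reaction: 10ng/uL GPT2, 2mM L-alanine, 250uM a-KG, 30 min room temperature, pH 7.5; 50uM AOA control.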
NIH3T3 tox: kills NIH 3T3 cells; NIH 3T3 viability, CellTiter-Glo ATP luminescence, 48-72 h; Potency, µM (titrated, usually from 96.7 µM), for inactives: top-dose activity change, negative = cytotoxicity, hits mostly inhibitors; 94,000 compounds, 4.3% hits; note: nearly all actives have a fitted effect of over 55% in size
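NIH 3T3 cells at 400 cells/well received 23 nL of compound by pintool and were incubated 48 or 72 h at 37 °C. Viability was read as ATP-coupled CellTiter-Glo luminescence.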
Starred values were filed as active, the others as inactive; i = inactive; u = inconclusive; x = no result given; [ ] = dose if it differs, or a comment. Unless noted, calls come from the whole dose curve; as a rule, active = well fitted curve in the direction sought with a large enough effect; inconclusive = small, poorly fitted or top-dose-only effect, or another doubt; inactive = no such curve, though single readings can be large; an effect the other way counts as inactive or inconclusive. % is set by controls: 0 for no effect and ±100 for the full control effect; potency is the fitted concentration of half-maximal effect.

SMILES | HEK cytotox | NPR1 antag | Luciferase inh | GPT2 inh | NIH3T3 tox
Cn1nc(C2CCCN(C(=O)NCc3ccccc3)C2)n(C2CCCC2)c1=O (stereo not given) | -12% | x | x | u | -33%
O=C(NCCc1ccccc1F)C1CCc2nnc(-c3cccc(C(F)(F)F)c3)n21 (stereo not given) | -27% | x | x | i | u
COc1ccccc1-c1cc2c(ccn2C)c(C(=O)NCCN2CCNC2=O)n1 | -28%[172 µM] | 0%[70.6 µM] | i | -14%[88.5 µM] | 100µM*
Cc1ccccc1C(=O)NC1CCN(c2nccc(Nc3ccccc3F)n2)CC1 | 20µM* | x | x | i | u
Cc1noc(C)c1Cc1ccc(C(=O)N2CC(N(Cc3cccnc3)CC(C)C)C2)o1 | u | -3% | i | i | u
O=C(NCc1ccccc1)c1cnc2n1CCN(Cc1cccs1)CC2 | u | 3%[70.6 µM] | i | -1%[88.5 µM] | 32µM*
CCOc1ccc(NC(=O)c2cc3c(s2)CN(C2CCCC2)C3)cc1 | u | -20% | i | 2% | u
COc1cccc(-c2cc3c(=O)n(CCNC(=O)c4ccoc4)ccn3n2)c1 | 45µM* | -21% | u | -7% | -13%
Cc1cccc(NC(=O)C2CCN(C(=O)c3ncn4c3COC(c3ccc(F)cc3)C4)CC2)c1C (stereo not given) | 7% | -2% | u | i | i
O=C(NCc1cccs1)c1ccc2nnc(-c3ccc(OC(F)(F)F)cc3)n2c1 | u | x | x | i | u
CC1(C)Cc2c(cnn2-c2ccc(F)cc2)C(NC(=O)c2cc(C3CC3)[nH]n2)C1 (stereo not given) | 79µM* | -15% | i | -4%[11.5 µM] | u
FC(F)(F)c1ccc2nc([C@H]3CCN(Cc4ccc(Cl)cc4)C3)[nH]c2c1 | 22µM* | u | u | 2%[88.5 µM] | u
O=[S+]([O-])(c1cccs1)N1CCC2(CC1)CC(Cc1ccccc1)=NO2 | 45µM* | -30% | i | i | u
COc1ccc(CCC(=O)N2CCC3(CC2)CC(CO)N(C(=O)c2ccccc2)C3)cc1 (stereo not given) | 0% | x | x | 4% | -14%
Oc1ccccc1CN1CCOC[C@H]1c1ncc(-c2ccccc2)[nH]1 | u | -16%[70.6 µM] | i | 1%[88.5 µM] | 100µM*
CC(C)CNC(=O)c1cc(-c2cccnc2)nc2c1cnn2C | u | x | x | -8%[88.5 µM] | u
CN1CCN(C(=O)[C@@H]2[C@@H](CC(=O)O)c3cccnc3C(=O)N2Cc2ccccc2)CC1 | u | x | x | -15%[27.3 µM] | -16%[46.1 µM]
Cc1cnc(C2CC2)n1CCNS(=O)(=O)c1cc(F)cc(F)c1 | 12% | 4% | i | 1% | i
COc1ccc(C(=O)N2CCCN(c3ccc4nnc(C)n4n3)CC2)cc1 | -2% | x | x | x | -2%
COc1ccc(CC(=O)N2CCc3nc(C)nc(-c4ccc(OC)cc4)c3C2)cc1 | 4% | x | x | 0% | i
O=C(NC1CCN(c2ccc3nnc(-c4ccccc4)n3n2)CC1)C1CCCC1 | -14% | x | x | x | u
Cc1ccc(C2Cn3cnc(C(=O)N4CCC(C(=O)NCCCc5ccccc5)CC4)c3CO2)cc1 (stereo not given) | 3% | 4% | 32µM* | -21% | i
O=C(Nc1ccc(F)cc1)c1cn2cc(-c3cccc(C(F)(F)F)c3)sc2n1 | u | x | x | i | u
COCc1ccc2c(c1)c(OC(C)(C)C(=O)N1CCN(CCO)CC1)nn2Cc1cccnc1 | i | 8% | i | 0% | 35µM*
O=C(NCc1ccccc1Cl)c1ccc2oc(-c3cccnc3)nc2c1 | u | x | x | -7% | u
Cc1ccccc1-c1cnc2[nH]cc(CC(=O)NCCN(C)C)c2c1 | 40µM* | -15%[70.6 µM] | i | -8%[88.5 µM] | u
Cn1ccc2cc(-c3ccc4ncn(Cc5ccccn5)c(=O)c4n3)ccc21 | -23%[172 µM] | -2%[70.6 µM] | 45µM* | 0%[88.5 µM] | 89µM*
O=C(NCc1ccc(F)cc1)c1nc2sccn2c1-c1cccnc1 | -3% | x | x | 3% | -19%
COc1ccc(C)cc1NC(=O)Cn1c(-c2ccc(F)cc2)nc(C)c(CCO)c1=O | 79µM* | 4% | i | 2% | -13%
